Unmarked numbers belong to inactive results. Results filed as inconclusive are left out. Activity calls are given as the source filed them. Unless noted, calls follow the shape of the dose curve; as a rule, active = well fitted curve in the direction sought with a large enough effect in the repeat runs; inconclusive = weak or mixed curves; inactive = no such curve, though single readings can be large; an effect the other way counts as inactive or inconclusive.

Assay [1] is described as follows: qHTS assay to identify small molecule antagonists of the estrogen related receptor (ERR) signaling pathway from Tox21 library - cell viability counter screen (AID 1224834). Also: nearly all actives have a fitted effect of over 30% in size. Also: potency is read from the fitted curve at half-maximal effect. In short, it runs like this:
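Compounds in DMSO were pinned onto ERR cells that had been incubated for 6 h, and the plates were held at 37 C for 17.5 h. CellTiter-Fluor reagent was then added and fluorescence was measured after 30 min.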
(Quantitative high-throughput screening tests each substance at several concentrations.)

A short description of assay [2]: qHTS assay to identify small molecule agonists of the constitutive androstane receptor (CAR) signaling pathway - cell viability counter screen (AID 1224836). Also: nearly all actives have a fitted effect of over 45% in size. In short, it runs like this: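 Fluorescence from CellTiter-Fluor indicates live cells after 23 h exposure. The human hepatoma line expresses hCAR and a CYP2B6-2.2kb reporter. Incubation medium contains 0.75 uM PK11195 (final).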

Assay [3] can be described thus: qHTS assay to identify small molecule antagonists of the constitutive androstane receptor (CAR) signaling pathway - cell viability counter screen (AID 1224837). Also: nearly all actives have a fitted effect of over 45% in size. In a few lines:
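Cells are seeded, rested 4 hr at 37 C/5% CO2, dosed with compound (15-point series) and 50 nM CITCO, incubated a further 23 hr, and then CellTiter-Fluor reagent is added before fluorescence is read. The line is HepG2 with stable hCAR and CYP2B6-2.2kb.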

Assay [4] addresses Nuclear receptor subfamily 1 group I member 3 (Homo sapiens) (UniProt Q14994). Put plainly: qHTS assay to identify small molecule antagonists of the constitutive androstane receptor (CAR) signaling pathway (AID 1224838).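 Also: HepG2 cells stably expressing hCAR with CYP2B6 luciferase reporter stimulated by CITCO; nearly all actives have a fitted effect of over 40% in size.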 In short, it runs like this: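 Luminescence from a CYP2B6-2.2kb promoter reporter in hCAR-expressing HepG2 cells reflects CAR signaling. Cells received compounds at 15 concentrations and 50 nM CITCO (final), then incubated 24 h at 37 C/5% CO2.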

Assay [5] shares this target. Put plainly: qHTS assay to identify small molecule agonists of the constitutive androstane receptor (CAR) signaling pathway (AID 1224839). Also: nearly all actives have a fitted effect of over 15% in size. Also: potency is read from the fitted curve at half-maximal effect.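 As to activation: HepG2 cells stably carrying human CAR and a CYP2B6 luciferase reporter.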 In a few lines:
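Stable hCAR/CYP2B6-2.2kb HepG2 line in DMEM with 10% FBS; compounds (15 concentrations) and 0.75 uM PK11195 final, 24 h at 37 C/5% CO2, then ONE-Glo luminescence after 30 min.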

A short description of assay [6]: qHTS assay to identify small molecule antagonists of the estrogen related receptor signaling pathway with the pleiotropic PPARgamma coactivator (PGC) from Tox21 10K library - cell viability counter screen (AID 1224840; active = well fitted cell-killing curve with a large enough effect in the repeat runs, not every such curve was filed as active; also: nearly all actives have a fitted effect of over 40% in size). In short, it runs like this: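 Cell viability is measured by CellTiter-Fluor fluorescence in PGC/ERR cells that receive compounds after a 6-hour attachment period and are then incubated 17.5 hours at 37 C.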

The target of assay [7] is Thyrotropin receptor (Homo sapiens) (UniProt P16473). Put plainly: qHTS assay to identify small molecule agonists of the thyroid stimulating hormone receptor (TSHR) signaling pathway (AID 1224843; calls by dose curve; also: nearly all actives have a fitted effect of over 45% in size). In a few lines:
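Using 15 concentrations per compound in triplicate, cAMP production was monitored in TSHR-HEK293 cells after 30 min compound incubation at RT; HTRF reagents followed, with fluorescence intensity recorded after 1 h.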

The nature of assay [8]: qHTS assay to identify small molecule agonists of the hypoxia (HIF-1) signaling pathway - cell viability counter screen (AID 1224844; calls by dose curve; also: nearly all actives have a fitted effect of over 50% in size; also: potency is read from the fitted curve at half-maximal effect). In a few lines: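 Viability counter screen: HRE-bla ME-180 cells plated 5 hrs before compound addition, treated 17 hrs at 37C and 5% CO2, then CellTiter-Glo added after the FRET reporter read; luminescence after 30 min.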
Assay [9] in a line: qHTS assay to identify small molecule agonists of H2AX (AID 1224845; active = well fitted activation curve with a large enough effect in the signal ratio in the repeat runs, not every such curve was filed as active; the % refers to the signal ratio). In short, it runs like this: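 Wild-type CHO-K1 cells plated overnight, then exposed 3 hr at 37C to compounds at 15 concentrations (0.76% DMSO). Lysed, then HTRF anti-pH2AX(S139)-cryptate/anti-H2AX-d2 detection after 24 hr at room temperature; emissions 665 and 620 nm.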
Assay [10] can be described thus: qHTS assay to identify small molecule agonists of H2AX - cell viability counter screen (AID 1224847; calls by dose curve; also: nearly all actives have a fitted effect of over 30% in size; also: potency is read from the fitted curve at half-maximal effect). In a few lines:
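Viability of CHO-K1 (wild type) cells after 3 hr compound exposure was measured by CellTiter-Glo luminescence.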

The nature of assay [11]: qHTS assay to identify small molecule antagonists of the estrogen related receptor (ERR) signaling pathway from Tox21 library (AID 1224848). Also: nearly all actives have a fitted effect of over 50% in size. In short, it runs like this: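 Tox21 10K compounds in DMSO tested for ERR pathway antagonism in NTP's ERR cell line; 18 h, 37 C exposure; ONE-Glo luminescence.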
Assay [12] in a line: qHTS assay to identify small molecule agonists of the estrogen related receptor (ERR) signaling pathway from Tox21 library (AID 1224849; calls by dose curve; also: nearly all actives have a fitted effect of over 15% in size). As to conditions: ERR reporter cell line, ONE-Glo luciferase, 18 h; at 92.4 µM (top of the series). In short, it runs like this: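 Quantitative HTS in agonist format: NTP ERR cell line, compounds transferred in DMSO after 6 h plating, 18 h incubation at 37 C, ONE-Glo luminescence endpoint.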

Assay [13] can be described thus: qHTS RealTime-Glo MT Cell Viability Assay in HepG2 cells - 24 hour (AID 1224867). Also: nearly all actives have a fitted effect of over 50% in size. In a few lines:
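Compound treatment began 5 h after plating HepG2 cells (600/well) with NanoLuc luciferase and prosubstrate. Plates stayed at 37 C for 40 h; luminescence was captured at six time points, 0 h through 40 h.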

Assay [14] is described as follows: qHTS RealTime-Glo MT Cell Viability Assay in HEK293 cells - 32 hour (AID 1224868). Also: top concentration of the series differs between compounds; nearly all actives have a fitted effect of over 50% in size. In short, it runs like this:
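Quantitative high-throughput screen of the Tox21 10K library in HEK293: cells and RealTime-Glo reagents plated together, compound added at 5 h, luminescence monitored through 40 h at 37 C.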

The nature of assay [15]: A CellTox Green Cytotoxicity Assay to monitor cytotoxicity in HEK293 cells - 0 hour (AID 1224869). Also: nearly all actives have a fitted effect of over 50% in size. In a few lines:
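Dead-cell fluorescence measured kinetically: asymmetric cyanine dye, HEK293, 600 cells/well, 5 h settle, 23 nL cpd/DMSO, 37 C, reads 0–40 h every 8 h.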

The nature of assay [16]: qHTS RealTime-Glo MT Cell Viability Assay in HepG2 cells - 40 hour (AID 1224870). Also: nearly all actives have a fitted effect of over 50% in size. In short, it runs like this: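 HepG2 cells mixed with RealTime-Glo MT reagents (NanoLuc plus cell-permeant prosubstrate) were seeded at 600 cells/well, incubated 5 h at 37 C/5% CO2, then pinned with compounds in DMSO; nonlytic luminescence tracked viability during 40 h treatment.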
Assay [17] deals with Luciferin 4-monooxygenase (Photinus pyralis) (UniProt P08659). Put plainly: qHTS assay to identify small molecule inhibitors of firefly luciferase (AID 1224835). Also: nearly all actives have a fitted effect of over 25% in size. Also: potency is read from the fitted curve at half-maximal effect. In short, it runs like this:
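Quantitative HTS format; KM concentrations of both substrates. Purified P. pyralis FLuc activity quantified from luminescence images.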

Assay [18] can be described thus: qHTS assay to identify small molecule antagonists of the estrogen related receptor signaling pathway with the pleiotropic PPARgamma coactivator (PGC) from Tox21 10K library (AID 1224841; call rule not given here). In a few lines:
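Cells stably carrying the PGC/ERR reporter, seeded at 2,000 per well, received pin-transferred compounds 6 h post-plating. Exposure lasted 18 h at 37 C. Signal: One-Glo luminescence.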

A short description of assay [19]: qHTS assay to identify small molecule agonists of the estrogen related receptor signaling pathway with the pleiotropic PPARgamma coactivator (PGC) from Tox21 10K library (AID 1224842). Also: nearly all actives have a fitted effect of over 15% in size. Also: potency is read from the fitted curve at half-maximal effect. In short, it runs like this:
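PGC/ERR reporter cells (NTP line) were seeded 2,000 per well, rested 6 h at 37 C/5% CO2, then pin-dosed with compounds in DMSO for 18 h at 37 C; luciferase read by One-Glo luminescence after 30 min at room temperature.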

The nature of assay [20]: qHTS assay to identify small molecule agonists of the hypoxia (HIF-1) signaling pathway (AID 1224846; active = well fitted activation curve with a large enough effect in the signal ratio in the repeat runs, not every such curve was filed as active; the % refers to the signal ratio). In short, it runs like this: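 Agonist mode reporter screen. ME-180 cells stably expressing bla under HRE control received test compounds in DMSO for 17 hrs (37C, 5% CO2), and beta-lactamase activity was then detected with the CCF4-AM FRET substrate.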
% is scaled to controls: 0 for no effect and ±100 for the full control effect.

Sequence of Nuclear receptor subfamily 1 group I member 3 (Homo sapiens) (Q14994 whole entry, looked up): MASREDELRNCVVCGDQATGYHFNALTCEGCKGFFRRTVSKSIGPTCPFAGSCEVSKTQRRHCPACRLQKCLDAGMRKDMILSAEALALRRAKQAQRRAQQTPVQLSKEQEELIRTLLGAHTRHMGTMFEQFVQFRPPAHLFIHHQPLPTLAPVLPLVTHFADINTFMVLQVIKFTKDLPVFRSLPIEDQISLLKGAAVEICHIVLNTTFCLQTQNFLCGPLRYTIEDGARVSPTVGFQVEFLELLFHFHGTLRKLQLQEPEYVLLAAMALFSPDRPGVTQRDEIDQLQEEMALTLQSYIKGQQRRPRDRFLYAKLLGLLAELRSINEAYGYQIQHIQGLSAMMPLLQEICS
Sequence of Luciferin 4-monooxygenase (Photinus pyralis) (P08659 whole entry, looked up): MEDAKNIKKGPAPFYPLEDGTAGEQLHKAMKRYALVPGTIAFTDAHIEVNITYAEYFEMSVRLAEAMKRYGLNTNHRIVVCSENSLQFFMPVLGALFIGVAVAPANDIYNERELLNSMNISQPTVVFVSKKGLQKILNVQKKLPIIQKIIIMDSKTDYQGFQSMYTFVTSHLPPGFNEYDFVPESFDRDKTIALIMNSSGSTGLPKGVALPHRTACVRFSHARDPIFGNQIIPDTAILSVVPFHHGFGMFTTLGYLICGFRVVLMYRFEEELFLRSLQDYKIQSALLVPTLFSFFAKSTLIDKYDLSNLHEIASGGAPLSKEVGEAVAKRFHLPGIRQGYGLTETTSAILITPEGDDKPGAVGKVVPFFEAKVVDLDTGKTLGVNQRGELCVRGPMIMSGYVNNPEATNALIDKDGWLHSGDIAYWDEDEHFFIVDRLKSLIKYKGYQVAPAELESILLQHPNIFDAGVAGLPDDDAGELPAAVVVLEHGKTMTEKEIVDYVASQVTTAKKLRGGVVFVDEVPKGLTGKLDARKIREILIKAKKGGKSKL
Sequence of Thyrotropin receptor (Homo sapiens) (P16473 whole entry, looked up): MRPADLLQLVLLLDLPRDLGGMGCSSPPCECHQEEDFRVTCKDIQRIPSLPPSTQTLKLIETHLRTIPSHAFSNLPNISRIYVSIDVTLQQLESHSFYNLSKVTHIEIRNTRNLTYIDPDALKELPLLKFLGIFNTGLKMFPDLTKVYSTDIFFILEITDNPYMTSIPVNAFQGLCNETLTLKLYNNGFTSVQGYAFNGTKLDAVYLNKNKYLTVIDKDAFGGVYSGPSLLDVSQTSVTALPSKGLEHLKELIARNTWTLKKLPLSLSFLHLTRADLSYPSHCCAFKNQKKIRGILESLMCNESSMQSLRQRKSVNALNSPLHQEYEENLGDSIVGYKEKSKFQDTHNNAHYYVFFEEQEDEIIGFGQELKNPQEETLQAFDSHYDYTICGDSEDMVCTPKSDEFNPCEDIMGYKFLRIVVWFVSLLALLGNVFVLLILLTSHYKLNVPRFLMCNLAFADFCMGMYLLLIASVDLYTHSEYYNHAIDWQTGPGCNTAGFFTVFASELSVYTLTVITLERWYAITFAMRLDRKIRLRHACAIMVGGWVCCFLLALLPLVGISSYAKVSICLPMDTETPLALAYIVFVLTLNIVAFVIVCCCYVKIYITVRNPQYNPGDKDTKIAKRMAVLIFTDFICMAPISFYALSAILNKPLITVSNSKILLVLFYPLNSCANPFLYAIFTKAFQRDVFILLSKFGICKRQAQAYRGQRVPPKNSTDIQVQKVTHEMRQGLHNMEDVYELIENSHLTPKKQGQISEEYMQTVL

Regarding `O=C1NC(=O)[C@@H]2CC=CC[C@H]12`, the Potency result in assay [1], in assay [2], in [3], in assay [4], in assay [5] and in assay [6] was “inactive” in each case. In addition, the Potency result in assay [7], in [9], in [10], in assay [11], in assay [13] and in assay [14] was “inactive” in each case. The Potency result in assay [15] and in assay [16] was “inactive” each time. Moreover, the Potency in assay [8] was 19.5 µM (active). The activity change, positive = activation in assay [12] was -12.4%.
With `O=C(O)c1cc(N=Nc2ccc([N+](=O)[O-])cc2)ccc1O`, the Potency in assay [1] is 47.7 µM (active); in assay [17], 0.878 µM (active); in assay [5], 0.673 µM (active); in assay [19] it was 9.51 µM (active). Also, the Potency result in assay [4], in assay [18], in [7], in assay [8], in assay [10] and in assay [11] was “inactive” each time. The Potency result in [13], in assay [14], in assay [15] and in assay [16] was “inactive” each time. The activity change, positive = activation in assay [12] was 93.2% (active).
Consider `Nc1ccc(NCCO)c([N+](=O)[O-])c1`, for which the Potency in [1] is 48.6 µM (active); in [17], 35.6 µM (active); in assay [10], 80 µM (active). For the same compound, the Potency result in assay [4], in assay [5], in assay [18], in assay [19], in assay [8] and in [20] was “inactive” each time. Besides, the Potency result in assay [11], in assay [13], in [14] and in assay [15] was “inactive” throughout. Also, the activity change, positive = activation in assay [12] was -17.2%.
On to `O=c1[nH]c(=O)n([C@H]2C[C@H](O)[C@@H](CO)O2)cc1F`, for which the Potency entry in assay [1], in assay [17], in assay [2], in assay [3], in [6] and in [7] was “inactive” each time. The Potency result in [13], in [15] and in assay [16] was “inactive” throughout.

Source of the values: PubChem BioAssay (Tox21).
